{"source": "PubChem BioAssay (EPA / NIEHS)", "note": "Active and inactive are the calls of the source. How the source made its calls: active means hit-call score of the fitted dose curve at least 0.9, where 1 is the maximum; inactive means score below 0.9.", "data": [{"read-out": "Interleukin-1 alpha (IL1a), IL1A (gene 3552)", "assay": "BSK_BE3C_IL1a: BioMAP Diversity Plus: BE3C Assay for Interleukin-1 alpha (IL1a) Biomarker Activity (AID 2283016)", "details": "primary human bronchial epithelial cells; actives raise or lower the signal", "summary_of_the_method": "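Measured in human lung primary bronchial epithelial cells: IL-1a by ELISA at 24 h after dosing, with bidirectional fitting against DMSO.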", "values": [{"smiles": "CC[C@H]1CC[C@H](NCc2cc3c(cc2OC)[C@H]2C[C@H]2C(=O)N3C)[C@H](c2ccccc2)N1", "outcome": "inactive"}, {"smiles": "Oc1ccc2c(c1)-c1ccccc1C2", "outcome": "inactive"}, {"smiles": "Cc1c(-c2cccnc2)c2ccccc2n1CCCCC(=O)O", "outcome": "inactive"}, {"smiles": "Cc1ccc(C)c(O)c1", "outcome": "inactive"}, {"smiles": "CCCCC(CC)COC(=O)CCCCCCCCC(=O)OCC(CC)CCCC", "note": "(configuration not stated)", "outcome": "inactive"}, {"smiles": "Cc1ccc(S(=O)(=O)O)cc1C", "outcome": "inactive"}, {"smiles": "Cc1ccc(N)cc1O", "outcome": "inactive"}, {"smiles": "CCC(C)(C)C(=O)O[C@H]1C[C@@H](C)C=C2C=C[C@H](C)[C@H](CC[C@@H]3C[C@@H](O)CC(=O)O3)[C@H]21", "AC50": "33.1 µM (active)"}, {"smiles": "C[C@](N)(Cc1ccc(O)c(O)c1)C(=O)O", "outcome": "inactive"}, {"smiles": "CC(C)c1cccc(C(C)C)c1N1C(=O)c2ccc(O)cc2C1=O", "AC50": "20 µM (active)"}, {"smiles": "CCCCCCCCCCCCCCCO", "outcome": "inactive"}, {"smiles": "Cn1cnc([N+](=O)[O-])c1Sc1ncnc2nc[nH]c12", "outcome": "inactive"}, {"smiles": "CC(O)CN(CCN(CC(C)O)CC(C)O)CC(C)O", "note": "(configuration not stated)", "outcome": "inactive"}, {"smiles": "CNCc1ccc(NC(=O)c2c[nH]c3c2C(=O)CCC3)cc1", "outcome": "inactive"}, {"smiles": "Clc1nc(Cl)c(Cl)c(Cl)c1Cl", "AC50": "29.2 µM (active)"}, {"smiles": "CCn1nc(Cc2ccccc2)cc1C1CCN(C[C@H]2C[C@H](N(C)[C@@H](C(=O)O)C(C)C)C[C@@H]2c2cccc(F)c2)CC1", "outcome": "inactive"}, {"smiles": "O=C1CCCCCN1", "outcome": "inactive"}, {"smiles": "COc1ccc(-n2nc(C(F)F)cc2-c2ccc(S(C)=O)cc2)cc1", "note": "(configuration not stated)", "outcome": "inactive"}, {"smiles": "Cc1[nH]cnc1C[C@H]1CCc2c(C)c3ccccc3n2C1=O", "outcome": "inactive"}, {"smiles": "O=C(O)c1cccc(N(Cc2cccnc2)c2ccc(OC(F)F)c(OC(F)F)c2)c1", "outcome": "inactive"}, {"smiles": "Fc1ccccc1[C@@H](F)COC1CCC(Nc2ncnc3[nH]ncc23)CC1", "note": "(some centres not stated)", "outcome": "inactive"}, {"smiles": "CCNc1ccccc1", "outcome": "inactive"}, {"smiles": "COc1ccc2sc(C(=O)Nc3nnn[nH]3)c(OC(C)C)c2c1", "AC50": "12.2 µM (active)"}, {"smiles": "CCOC(=O)COc1ccc2c(c1)CC(NCC(O)c1cccc(Cl)c1)CC2", "note": "(configuration not stated)", "outcome": "inactive"}, {"smiles": "COC(=O)c1ccccc1O", "outcome": "inactive"}, {"smiles": "CNS(=O)(=O)c1cc(C(=O)N2CCC(CCN3C4CCC3CC(n3c(C)nc5ccccc53)C4)(c3cccc(F)c3)CC2)c(Cl)cc1F", "note": "(configuration not stated)", "outcome": "inactive"}, {"smiles": "O=c1n(CC2CO2)c(=O)n(CC2CO2)c(=O)n1CC1CO1", "note": "(configuration not stated)", "outcome": "inactive"}, {"smiles": "NC(=O)NO", "outcome": "inactive"}, {"smiles": "CN(C)c1ccc(Cc2ccc(N(C)C)cc2)cc1", "outcome": "inactive"}]}, {"read-out": "Monocyte Chemoattractant Protein-1 (MCP1), CCL2 (gene 6347)", "assay": "BSK_3C_MCP1: BioMAP Diversity Plus: 3C Assay for Monocyte Chemoattractant Protein-1 (MCP1) Biomarker Activity (AID 2283017)", "details": "primary human endothelial cells (HUVEC); actives raise or lower the signal", "summary_of_the_method": "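MCP-1 was measured by ELISA 24 h after dosing in primary HUVEC 3C cultures and fitted in both directions relative to DMSO; cytotoxicity was checked by SRB total-protein staining in parallel wells.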", "values": [{"smiles": "CC[C@H]1CC[C@H](NCc2cc3c(cc2OC)[C@H]2C[C@H]2C(=O)N3C)[C@H](c2ccccc2)N1", "outcome": "inactive"}, {"smiles": "Oc1ccc2c(c1)-c1ccccc1C2", "outcome": "inactive"}, {"smiles": "Cc1c(-c2cccnc2)c2ccccc2n1CCCCC(=O)O", "outcome": "inactive"}, {"smiles": "Cc1ccc(C)c(O)c1", "outcome": "inactive"}, {"smiles": "CCCCC(CC)COC(=O)CCCCCCCCC(=O)OCC(CC)CCCC", "note": "(configuration not stated)", "outcome": "inactive"}, {"smiles": "Cc1ccc(S(=O)(=O)O)cc1C", "outcome": "inactive"}, {"smiles": "Cc1ccc(N)cc1O", "outcome": "inactive"}, {"smiles": "CCC(C)(C)C(=O)O[C@H]1C[C@@H](C)C=C2C=C[C@H](C)[C@H](CC[C@@H]3C[C@@H](O)CC(=O)O3)[C@H]21", "AC50": "18.6 µM (active)"}, {"smiles": "C[C@](N)(Cc1ccc(O)c(O)c1)C(=O)O", "outcome": "inactive"}, {"smiles": "CC(C)c1cccc(C(C)C)c1N1C(=O)c2ccc(O)cc2C1=O", "outcome": "inactive"}, {"smiles": "CCCCCCCCCCCCCCCO", "AC50": "32.6 µM (active)"}, {"smiles": "Cn1cnc([N+](=O)[O-])c1Sc1ncnc2nc[nH]c12", "outcome": "inactive"}, {"smiles": "CC(O)CN(CCN(CC(C)O)CC(C)O)CC(C)O", "note": "(configuration not stated)", "outcome": "inactive"}, {"smiles": "CNCc1ccc(NC(=O)c2c[nH]c3c2C(=O)CCC3)cc1", "outcome": "inactive"}, {"smiles": "Clc1nc(Cl)c(Cl)c(Cl)c1Cl", "outcome": "inactive"}, {"smiles": "CCn1nc(Cc2ccccc2)cc1C1CCN(C[C@H]2C[C@H](N(C)[C@@H](C(=O)O)C(C)C)C[C@@H]2c2cccc(F)c2)CC1", "outcome": "inactive"}, {"smiles": "O=C1CCCCCN1", "outcome": "inactive"}, {"smiles": "COc1ccc(-n2nc(C(F)F)cc2-c2ccc(S(C)=O)cc2)cc1", "note": "(configuration not stated)", "outcome": "inactive"}, {"smiles": "Cc1[nH]cnc1C[C@H]1CCc2c(C)c3ccccc3n2C1=O", "AC50": "27.5 µM (active)"}, {"smiles": "O=C(O)c1cccc(N(Cc2cccnc2)c2ccc(OC(F)F)c(OC(F)F)c2)c1", "outcome": "inactive"}, {"smiles": "Fc1ccccc1[C@@H](F)COC1CCC(Nc2ncnc3[nH]ncc23)CC1", "note": "(some centres not stated)", "AC50": "30.2 µM (active)"}, {"smiles": "CCNc1ccccc1", "outcome": "inactive"}, {"smiles": "COc1ccc2sc(C(=O)Nc3nnn[nH]3)c(OC(C)C)c2c1", "AC50": "12.3 µM (active)"}, {"smiles": "CCOC(=O)COc1ccc2c(c1)CC(NCC(O)c1cccc(Cl)c1)CC2", "note": "(configuration not stated)", "AC50": "33.6 µM (active)"}, {"smiles": "COC(=O)c1ccccc1O", "outcome": "inactive"}, {"smiles": "CNS(=O)(=O)c1cc(C(=O)N2CCC(CCN3C4CCC3CC(n3c(C)nc5ccccc53)C4)(c3cccc(F)c3)CC2)c(Cl)cc1F", "note": "(configuration not stated)", "AC50": "33.7 µM (active)"}, {"smiles": "O=c1n(CC2CO2)c(=O)n(CC2CO2)c(=O)n1CC1CO1", "note": "(configuration not stated)", "AC50": "20 µM (active)"}, {"smiles": "NC(=O)NO", "outcome": "inactive"}, {"smiles": "CN(C)c1ccc(Cc2ccc(N(C)C)cc2)cc1", "outcome": "inactive"}]}, {"read-out": "Monocyte Chemoattractant Protein-1 (MCP1), CCL2 (gene 6347)", "assay": "BSK_4H_MCP1: BioMAP Diversity Plus: 4H Assay for Monocyte Chemoattractant Protein-1 (MCP1) Biomarker Activity (AID 2283018)", "details": "primary human endothelial cells (HUVEC); actives raise or lower the signal", "summary_of_the_method": "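Primary human umbilical vein endothelium is exposed to chemical for 24 h before MCP-1 is assayed by ELISA. Concentration-response fitted bidirectionally relative to DMSO.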", "values": [{"smiles": "CC[C@H]1CC[C@H](NCc2cc3c(cc2OC)[C@H]2C[C@H]2C(=O)N3C)[C@H](c2ccccc2)N1", "outcome": "inactive"}, {"smiles": "Oc1ccc2c(c1)-c1ccccc1C2", "outcome": "inactive"}, {"smiles": "Cc1c(-c2cccnc2)c2ccccc2n1CCCCC(=O)O", "outcome": "inactive"}, {"smiles": "Cc1ccc(C)c(O)c1", "outcome": "inactive"}, {"smiles": "CCCCC(CC)COC(=O)CCCCCCCCC(=O)OCC(CC)CCCC", "note": "(configuration not stated)", "outcome": "inactive"}, {"smiles": "Cc1ccc(S(=O)(=O)O)cc1C", "outcome": "inactive"}, {"smiles": "Cc1ccc(N)cc1O", "outcome": "inactive"}, {"smiles": "CCC(C)(C)C(=O)O[C@H]1C[C@@H](C)C=C2C=C[C@H](C)[C@H](CC[C@@H]3C[C@@H](O)CC(=O)O3)[C@H]21", "AC50": "0.392 µM (active)"}, {"smiles": "C[C@](N)(Cc1ccc(O)c(O)c1)C(=O)O", "outcome": "inactive"}, {"smiles": "CC(C)c1cccc(C(C)C)c1N1C(=O)c2ccc(O)cc2C1=O", "AC50": "4.76 µM (active)"}, {"smiles": "CCCCCCCCCCCCCCCO", "AC50": "29.1 µM (active)"}, {"smiles": "Cn1cnc([N+](=O)[O-])c1Sc1ncnc2nc[nH]c12", "outcome": "inactive"}, {"smiles": "CC(O)CN(CCN(CC(C)O)CC(C)O)CC(C)O", "note": "(configuration not stated)", "outcome": "inactive"}, {"smiles": "CNCc1ccc(NC(=O)c2c[nH]c3c2C(=O)CCC3)cc1", "outcome": "inactive"}, {"smiles": "Clc1nc(Cl)c(Cl)c(Cl)c1Cl", "outcome": "inactive"}, {"smiles": "CCn1nc(Cc2ccccc2)cc1C1CCN(C[C@H]2C[C@H](N(C)[C@@H](C(=O)O)C(C)C)C[C@@H]2c2cccc(F)c2)CC1", "outcome": "inactive"}, {"smiles": "O=C1CCCCCN1", "outcome": "inactive"}, {"smiles": "COc1ccc(-n2nc(C(F)F)cc2-c2ccc(S(C)=O)cc2)cc1", "note": "(configuration not stated)", "outcome": "inactive"}, {"smiles": "Cc1[nH]cnc1C[C@H]1CCc2c(C)c3ccccc3n2C1=O", "AC50": "22.9 µM (active)"}, {"smiles": "O=C(O)c1cccc(N(Cc2cccnc2)c2ccc(OC(F)F)c(OC(F)F)c2)c1", "outcome": "inactive"}, {"smiles": "Fc1ccccc1[C@@H](F)COC1CCC(Nc2ncnc3[nH]ncc23)CC1", "note": "(some centres not stated)", "outcome": "inactive"}, {"smiles": "CCNc1ccccc1", "outcome": "inactive"}, {"smiles": "COc1ccc2sc(C(=O)Nc3nnn[nH]3)c(OC(C)C)c2c1", "AC50": "26.9 µM (active)"}, {"smiles": "CCOC(=O)COc1ccc2c(c1)CC(NCC(O)c1cccc(Cl)c1)CC2", "note": "(configuration not stated)", "AC50": "28.2 µM (active)"}, {"smiles": "COC(=O)c1ccccc1O", "outcome": "inactive"}, {"smiles": "CNS(=O)(=O)c1cc(C(=O)N2CCC(CCN3C4CCC3CC(n3c(C)nc5ccccc53)C4)(c3cccc(F)c3)CC2)c(Cl)cc1F", "note": "(configuration not stated)", "outcome": "inactive"}, {"smiles": "O=c1n(CC2CO2)c(=O)n(CC2CO2)c(=O)n1CC1CO1", "note": "(configuration not stated)", "outcome": "inactive"}, {"smiles": "NC(=O)NO", "outcome": "inactive"}, {"smiles": "CN(C)c1ccc(Cc2ccc(N(C)C)cc2)cc1", "outcome": "inactive"}]}]}
